# Laboratory results: PubChem BioAssay (Tox21)
# Where “and” joins values, the source holds several entries; their conditions need not be identical. Equal values may be shown once. Results filed as inconclusive are left out. A call without a number means that no potency is given here. Unmarked numbers belong to inactive results. Calls of active or inactive are those of the source. Unless noted, the call rests on the fitted dose curve; in most records, active means well fitted curve in the direction sought with a large enough effect in the repeat runs; inconclusive means weak or mixed curves; inactive means no such curve, though single readings can be large; an effect the other way counts as inactive or inconclusive.
# Columns and labels:
# [1] = qHTS assay to identify small molecule agonists of the RXR signaling pathway - cell viability counter screen (AID 1159529); further: nearly all actives have a fitted effect of over 50% in size
# How it was run: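 Luminescence from CellTiter-Glo (30 min, RT) measured viability in the same wells as the beta-lactamase reporter readout. Cells: GeneBLAzer RXR-alpha HEK 293T, 2% charcoal-stripped FBS. Compound exposure 16 hr, 37 C.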
# [2] = qHTS assay to identify small molecule antagonists of the retinoid acid receptor (RAR) signaling pathway - cell viability counter screen (AID 1159551); further: nearly all actives have a fitted effect of over 35% in size
# How it was run: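 Luminescent ATP quantitation (CellTiter-Glo) gave cell viability in C3RL4 cells exposed to test chemicals for 6 h at 37 C alongside 1 uM final retinol.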
# [3] = qHTS assay to identify small molecule antagonists of the retinoic acid receptor (RAR) signaling pathway (AID 1159552; further: nearly all actives have a fitted effect of over 50% in size)
# How it was run: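 Luminescence from a RARE luciferase reporter in C3RL4 cells served as read-out. Cells received compounds together with 1 uM final retinol and incubated 6 hr at 37 C before detection reagent was added for 30 min at room temperature.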
# [4] = qHTS assay to identify small molecule agonists of the retinoic acid receptor (RAR) signaling pathway (AID 1159553); settings: C3RL4 RARE luciferase reporter, agonist, 6 h; activation: at 73.3 µM (top of the series) unless noted
# How it was run: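 Luminescence from a RARE-driven luciferase reporter in C3RL4 cells served as the read-out, measured after 30 min with detection reagent at room temperature. Compounds in DMSO were applied for 6 hr at 37 C following overnight seeding.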
# [5] = qHTS assay to identify small molecule antagonists of the estrogen related receptor (ERR) signaling pathway from Tox21 library - cell viability counter screen (AID 1224834); further: nearly all actives have a fitted effect of over 30% in size
# How it was run: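 Fluorescence from CellTiter-Fluor gives the viability read-out, taken 30 min after reagent addition. Before that, ERR cells seeded 6 h earlier were incubated with compounds for 17.5 h at 37 C.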
# [6] = target: Luciferin 4-monooxygenase (Photinus pyralis) (UniProt P08659); assay: qHTS assay to identify small molecule inhibitors of firefly luciferase (AID 1224835); further: nearly all actives have a fitted effect of over 25% in size
# Luciferin 4-monooxygenase (Photinus pyralis), sequence (P08659 whole entry, looked up): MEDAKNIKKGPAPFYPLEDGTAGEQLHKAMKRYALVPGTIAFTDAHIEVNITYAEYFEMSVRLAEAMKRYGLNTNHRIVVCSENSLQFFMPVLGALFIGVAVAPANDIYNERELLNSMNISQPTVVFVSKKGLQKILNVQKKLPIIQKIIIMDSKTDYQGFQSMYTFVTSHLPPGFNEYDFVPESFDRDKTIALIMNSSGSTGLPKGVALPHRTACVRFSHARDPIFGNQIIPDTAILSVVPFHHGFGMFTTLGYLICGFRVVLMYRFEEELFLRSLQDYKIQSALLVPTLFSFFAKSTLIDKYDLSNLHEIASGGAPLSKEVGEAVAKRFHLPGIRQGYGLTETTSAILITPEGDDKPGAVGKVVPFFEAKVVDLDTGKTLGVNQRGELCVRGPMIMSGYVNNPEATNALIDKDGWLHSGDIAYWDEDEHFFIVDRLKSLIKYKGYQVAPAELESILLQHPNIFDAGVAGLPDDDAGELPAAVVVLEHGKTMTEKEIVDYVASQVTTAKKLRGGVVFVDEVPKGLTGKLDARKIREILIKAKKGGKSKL
# How it was run: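 Quantitative HTS format; KM concentrations of both substrates. Purified P. pyralis FLuc activity quantified from luminescence images.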
# [7] = qHTS assay to identify small molecule agonists of the constitutive androstane receptor (CAR) signaling pathway - cell viability counter screen (AID 1224836); further: nearly all actives have a fitted effect of over 45% in size
# How it was run: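 Viability read-out: CellTiter-Fluor fluorescence after 23 h compound exposure at 37 C/5% CO2 in double-stable HepG2-CYP2B6-hCAR cells, with PK11195 present at 0.75 uM final; compounds tested in 15-point titration.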
# [8] = qHTS assay to identify small molecule antagonists of the constitutive androstane receptor (CAR) signaling pathway - cell viability counter screen (AID 1224837); further: nearly all actives have a fitted effect of over 45% in size
# How it was run: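 HepG2-CYP2B6-hCAR cells, 2500/well, 4 hr pre-incubation; compound titration, 15 conc.; CITCO 50 nM final; 23 hr, 37 C/5% CO2; CellTiter-Fluor, fluorescence intensity.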
# [9] = target: Nuclear receptor subfamily 1 group I member 3 (Homo sapiens) (UniProt Q14994); assay: qHTS assay to identify small molecule antagonists of the constitutive androstane receptor (CAR) signaling pathway (AID 1224838);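 further: HepG2 cells stably expressing hCAR with CYP2B6 luciferase reporter stimulated by CITCO; nearly all actives have a fitted effect of over 40% in size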
# Nuclear receptor subfamily 1 group I member 3 (Homo sapiens), sequence (Q14994 whole entry, looked up): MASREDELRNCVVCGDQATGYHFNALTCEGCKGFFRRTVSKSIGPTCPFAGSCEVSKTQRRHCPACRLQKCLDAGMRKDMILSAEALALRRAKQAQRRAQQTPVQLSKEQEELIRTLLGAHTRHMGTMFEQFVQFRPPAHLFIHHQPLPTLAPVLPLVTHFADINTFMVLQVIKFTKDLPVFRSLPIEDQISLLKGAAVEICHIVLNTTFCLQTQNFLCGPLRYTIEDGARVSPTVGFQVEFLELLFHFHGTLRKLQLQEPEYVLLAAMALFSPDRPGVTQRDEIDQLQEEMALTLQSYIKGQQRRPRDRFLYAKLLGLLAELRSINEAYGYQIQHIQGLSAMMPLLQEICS
# How it was run: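 HepG2-CYP2B6-hCAR cells; 4 h pre-incubation; cpd (15 conc) + CITCO 50 nM final; 24 h, 37 C/5% CO2; ONE-Glo, luminescence.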
# [10] = target: Nuclear receptor subfamily 1 group I member 3 (Homo sapiens) (UniProt Q14994); assay: qHTS assay to identify small molecule agonists of the constitutive androstane receptor (CAR) signaling pathway (AID 1224839); further: nearly all actives have a fitted effect of over 15% in size; further: potency means the concentration at half of the fitted maximal effect;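 on activation: HepG2 cells stably carrying human CAR and a CYP2B6 luciferase reporter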
# How it was run: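 Luminescence read-out (ONE-Glo, 30 min, room temperature) from double-stable HepG2-CYP2B6-hCAR cells exposed 24 h to 15-point compound series in presence of 0.75 uM PK11195 final.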
# [11] = qHTS assay to identify small molecule antagonists of the estrogen related receptor signaling pathway with the pleiotropic PPARgamma coactivator (PGC) from Tox21 10K library - cell viability counter screen (AID 1224840; active means well fitted cell-killing curve with a large enough effect in the repeat runs, not every such curve was filed as active; further: nearly all actives have a fitted effect of over 40% in size)
# How it was run: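 PGC/ERR cells, 2,000/well; 6 h pre-incubation 37 C/5% CO2; cpd in DMSO via pin tool; 17.5 h 37 C; CellTiter-Fluor, 30 min; fluorescence.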
# [12] = target: Thyrotropin receptor (Homo sapiens) (UniProt P16473); assay: qHTS assay to identify small molecule agonists of the thyroid stimulating hormone receptor (TSHR) signaling pathway (AID 1224843; calls by dose curve; further: nearly all actives have a fitted effect of over 45% in size)
# Thyrotropin receptor (Homo sapiens), sequence (P16473 whole entry, looked up): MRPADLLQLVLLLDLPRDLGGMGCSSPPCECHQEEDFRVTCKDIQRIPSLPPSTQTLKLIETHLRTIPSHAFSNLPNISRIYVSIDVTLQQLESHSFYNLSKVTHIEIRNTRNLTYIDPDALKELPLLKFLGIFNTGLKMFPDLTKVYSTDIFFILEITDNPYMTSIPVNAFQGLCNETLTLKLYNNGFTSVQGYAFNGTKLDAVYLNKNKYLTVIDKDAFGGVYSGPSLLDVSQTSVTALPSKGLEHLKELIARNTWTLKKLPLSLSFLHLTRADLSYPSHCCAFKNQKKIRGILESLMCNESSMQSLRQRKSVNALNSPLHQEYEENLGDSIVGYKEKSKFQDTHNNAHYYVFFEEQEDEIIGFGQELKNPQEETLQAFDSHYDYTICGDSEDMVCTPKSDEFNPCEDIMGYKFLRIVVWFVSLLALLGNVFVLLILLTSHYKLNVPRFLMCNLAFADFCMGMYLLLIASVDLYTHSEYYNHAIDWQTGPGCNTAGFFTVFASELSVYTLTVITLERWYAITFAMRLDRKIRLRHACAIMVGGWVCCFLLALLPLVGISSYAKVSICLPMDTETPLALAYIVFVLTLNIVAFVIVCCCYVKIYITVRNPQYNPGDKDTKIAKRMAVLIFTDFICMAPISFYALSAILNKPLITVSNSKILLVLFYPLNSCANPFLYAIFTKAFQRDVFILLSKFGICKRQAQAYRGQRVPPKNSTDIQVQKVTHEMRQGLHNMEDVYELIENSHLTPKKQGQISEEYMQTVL
# How it was run: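 TSHR-expressing HEK293 cells (800 per well) were exposed to compounds for 30 min at room temperature. cAMP was then detected by HTRF competition with cAMP-d2 and anti-cAMP cryptate, read after 1 h at room temperature. Fifteen concentrations, triplicate.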
# [13] = qHTS assay to identify small molecule antagonists of the estrogen related receptor signaling pathway with the pleiotropic PPARgamma coactivator (PGC) from Tox21 10K library (AID 1224841; call rule not given here; further: actives are mostly falling curves and most rising ones were filed inactive; nearly all actives have a fitted effect of over 50% in size; further: potency means the concentration at half of the fitted maximal effect)
# How it was run: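 PGC/ERR cell line, 2,000 cells/well; 6 h pre-incubation 37 C/5% CO2; compounds (DMSO) pinned in; 18 h, 37 C; One-Glo, 30 min RT; luminescence.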
# [14] = qHTS assay to identify small molecule agonists of the estrogen related receptor signaling pathway with the pleiotropic PPARgamma coactivator (PGC) from Tox21 10K library (AID 1224842); further: nearly all actives have a fitted effect of over 15% in size
# How it was run: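 PGC/ERR reporter cells (NTP line) were seeded 2,000 per well, rested 6 h at 37 C/5% CO2, then pin-dosed with compounds in DMSO for 18 h at 37 C; luciferase read by One-Glo luminescence after 30 min at room temperature.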
# [15] = qHTS assay to identify small molecule antagonists of the estrogen related receptor (ERR) signaling pathway - cell viability counter screen (AID 1224818);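 further: viability measured after 17.5 h of compound exposure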
# How it was run: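 Multiplexed counter screen to separate cytotoxic compounds from true ERR modulators. ERR cells received DMSO-dissolved compounds after a 6 h pre-incubation, were exposed 17.5 h at 37 C, then assayed with CellTiter-Fluor fluorescence.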
# [16] = qHTS assay to identify small molecule antagonists of the estrogen related receptor signaling pathway with the pleiotropic PPARgamma coactivator (PGC) cell viability counter screen (AID 1224822)
# How it was run: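 Cells: PGC/ERR, 2,000/well, 1536-well format. Pre-incubation 6 h, 37 C/5% CO2. Compound exposure 17.5 h, 37 C. Detection: CellTiter-Fluor, 30 min, fluorescence.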
# [17] = qHTS assay to identify small molecule antagonists of the estrogen related receptor (ERR) signaling pathway (AID 1224819;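 further: luminescence from an ERR-driven luciferase reporter measured with One-Glo reagent; nearly all actives have a fitted effect of over 50% in size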)
# How it was run: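 Seed ERR cells 2,000/well; rest 6 h at 37 C/5% CO2; pin compounds in DMSO; incubate 18 h at 37 C; add One-Glo; wait 30 min at room temperature; measure luminescence.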
# [18] = qHTS assay to identify small molecule agonists of the estrogen related receptor (ERR) signaling pathway (AID 1224820)
# How it was run: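 Quantitative HTS of the LOPAC library used NTP ERR reporter cells treated 18 h at 37 C. Signal is luminescence after One-Glo addition and a 30 min room-temperature incubation.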
# [19] = tested on: estrogen-related receptor alpha (ERRalpha) with PGC-1alpha coactivator, human; assay: qHTS assay to identify small molecule antagonists of the estrogen related receptor signaling pathway with the pleiotropic PPARgamma coactivator (PGC) (AID 1224821; calls by dose curve)
# How it was run: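 Quantitative HTS for antagonism: PGC/ERR cells received compounds after 6 h attachment and were incubated 18 h at 37 C, with luminescence (One-Glo) as the endpoint.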
# [20] = qHTS assay to identify small molecule agonists of the estrogen related receptor signaling pathway with the pleiotropic PPARgamma coactivator (PGC) (AID 1224823)
# How it was run: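 Cell-based luciferase assay in the NTP-supplied PGC/ERR line, 2,000 cells/well; 18 h compound exposure at 37 C, luminescence after One-Glo.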
SMILES,Potency [1],Potency [2],Potency [3],Potency [4],Potency [5],Potency [6],Potency [7],Potency [8],Potency [9],Potency [10],Potency [11],Potency [12],Potency [13],Potency [14],outcome [15],Potency [16],Potency [17],outcome [18],Potency [19],outcome [20]
CCCCCNCCCCC,inactive,inactive,inactive,inactive,inactive,inactive,inactive,inactive,inactive,inactive,inactive,inactive,,,,,,,,
OCC(O)CS (stereo unspecified),inactive,inactive,inactive,inactive,inactive,inactive,inactive,inactive,inactive,inactive,inactive,inactive,,,,,,,,
CC(=O)OC/C=C(\C)CCC=C(C)C,inactive,inactive,inactive,inactive,inactive,inactive,inactive,inactive,inactive,inactive,inactive,inactive,,,,,,,,
Cc1ccncc1,inactive,inactive,inactive,inactive,inactive,inactive,inactive,inactive,,,inactive,inactive,,,,,,,,
COc1cc(NC(=O)CC(C)=O)c(OC)cc1Cl,inactive,inactive,inactive,inactive,inactive,inactive,inactive,,inactive,61.4 µM (active) and 61.1 µM (active),inactive,inactive,38.7 µM (active),inactive,,,,,,
O=Cc1ccc(CO)o1,inactive,inactive,inactive,inactive,inactive,inactive,inactive,,inactive,inactive,inactive,inactive,inactive,inactive,,,,,,
CN1Cc2c(N)cccc2C(c2ccccc2)C1 (stereo unspecified),inactive,inactive,inactive,inactive,inactive,inactive,inactive,inactive,inactive,inactive,inactive,inactive,,,inactive,inactive,,,,
Cc1cccc(C)c1[N+](=O)[O-],inactive,inactive,inactive,inactive,inactive,inactive,inactive,inactive,,,inactive,inactive,,,,,,,,
O=[N+]([O-])c1ccccc1C(F)(F)F,inactive,inactive,inactive,inactive,inactive,inactive,inactive,inactive,inactive,inactive,inactive,inactive,inactive,inactive,,,,,,
Cc1cc(CC(=O)O)n(C)c1C(=O)c1ccc(Cl)cc1,inactive,inactive,inactive,inactive,inactive,inactive,inactive,inactive,,,inactive,inactive,,,,,,,,
Cc1cc(C)cc(O)c1,inactive,inactive,inactive,inactive,inactive,inactive,inactive,inactive,inactive,inactive,inactive,inactive,inactive,inactive,,,,,,
C=CC(C)(C)C,inactive,inactive,inactive,inactive,inactive,inactive,inactive,inactive,inactive,inactive,inactive,inactive,inactive,inactive,,,,,,
OB(O)O,inactive,inactive,inactive,inactive,inactive,inactive,inactive,inactive,inactive,inactive,inactive,inactive,inactive,inactive,,,,,,
Cc1ccc(C)c(S(=O)(=O)O)c1,inactive,inactive,inactive,inactive,inactive,inactive,inactive,inactive,inactive,inactive,inactive,inactive,,,,,,,,
CC/C(C)=N/O,inactive,inactive,inactive,inactive,inactive,inactive,inactive,inactive,inactive,inactive,inactive,inactive,,,,,,,,
OCC(CO)(CO)CO,inactive,inactive,inactive,inactive,inactive,inactive,inactive,,inactive,inactive,inactive,inactive,,,,,,,,
CCOC(=O)c1ccc(O)cc1,inactive,inactive,inactive,inactive,inactive,inactive,inactive,inactive,inactive,inactive,inactive,inactive,,,,,,,,
CN=C(NC#N)NCCSCc1nc[nH]c1C,inactive,inactive,inactive,inactive,inactive,inactive,inactive,inactive,inactive,inactive,inactive,inactive,inactive,inactive,inactive,inactive,inactive,inactive,inactive,inactive
NC1CCCCC1N (stereo unspecified),inactive,inactive,inactive,inactive,inactive,,inactive,,inactive,inactive,inactive,inactive,inactive,inactive,,,,,,
